Each structure is given as a SMILES string. Calls of active or inactive are those of the source. Rule for the calls: active = hit-call score of the fitted dose curve at least 0.9, where 1 is the maximum; inactive = score below 0.9.

Experimental findings from PubChem BioAssay (EPA / NIEHS) are described below.

The experiment is described as follows: ATG_PBREM_CIS: Attagene CIS-FACTORIAL HepG2 Assay for human Phenobarbital-responsive Enhancer Module (PBREM) (AID 2282955). The settings on record: HepG2 PBREM cis-reporter, Attagene multiplexed transcription; actives raise or lower the signal. As for the experimental part: ATG_CIS is a cell-based, multiplexed-readout assay that uses HepG2, a human liver cell line, with measurements taken at 24 hours after chemical dosing in a 24-well plate.ATG_PBREM_CIS is one of 52 assay component(s) measured or calculated from the ATG_CIS assay. It is designed to make measurements of mRNA induction, a form of inducible reporter, as detected with fluorescence intensity signals by Reverse transcription polymerase chain reaction (RT-PCR) and Capillary electrophoresis technology.Data from the assay component ATG_PBREM_CIS was analyzed into 1 assay endpoint. This assay endpoint, ATG_PBREM_CIS, was analyzed with bidirectional fitting relative to DMSO as the negative control and baseline of activity. Using a type of inducible reporter, measures of mRNA for gain or loss-of-signal activity can be used to understand the reporter gene at the transcription factor-level as they relate to the gene NR1I3. Furthermore, this assay endpoint can be referred to as a primary readout, because this assay has produced multiple assay endpoints where this one serves a reporter gene function. To generalize the intended target to other relatable targets, this assay endpoint is annotated to the nuclear receptor intended target family, where the subfamily is non-steroidal.
Human liver HepG2 cells are transiently transfected with multiple reporter transcription units (MRTUs) in 6-well plates using FuGene 6 reagent (Roche; 3 ml FuGene/1 mg DNA). The MRTU constructs are regulated by a cis-regulating element (promoter). […] A major difference between the CIS and TRANS system is that in CIS activities of endogenous TFs are measured, whereas the TRANS assay evaluates changes in activities of exogenous, chimeric NR-Gal4 proteins. […] At the end of 24 hour incubation, total RNA was isolated using TriZol reagent (Invitrogen). The isolated RNA is then reverse-transcribed using oligo(dT) primer and Mo-MLV reverse transcriptase (Invitrogen) with DNAse I (Ambion) treatment for 30 min. The one-tenth of the produced cDNA was amplified by PCR using Taq DNA polymerase (Invitrogen) and two reporter sequence-specific primers. The PCR products were fluorescently labeled by primer extension with 6-arboxyfluorescein (6-FAM) 5'-labeled reporter sequence-specific primer (2 min at 95 C, 20 s at 68 C and 10 min at 72 C) and these products were digested with 5U of HpaI (New England Biolabs) for 2h at 37 C. The fragments were purified using Qiaquick PCR columns (Qiagen), analyzed on an ABI 3130xL genetic analyzer (Applied Biosystems) with peak positions identified by using a set of X-rhodamine (ROX)-labeled MapMarker1000 molecular weight standards (BioVentures). The raw capillary electrophoresis data was processed using Attagraph software (Attagene).
For the compound `CCC(C)(C)c1cc(O)c(C(C)(C)CC)cc1O`, the outcome was inactive.
The same measure, in the same setting: then `OC[C@H]1O[C@@H](O[C@H]2[C@H](O)[C@@H](O)[C@H](O)O[C@@H]2CO)[C@H](O)[C@@H](O)[C@H]1O`, with “inactive”; and `CC(C)(C)c1ccc(S)cc1`, with “inactive”; and `CC(C)(C)C1CCC(O)CC1` (stereo not given), with “inactive”.
Still for that read-out and setting: the same measure for `CCCCCCCCCCCCN1CCOCC1`: “inactive”; for `NC(=O)c1cnccn1`: “inactive”.
`CCCO[Si](OCCC)(OCCC)OCCC`: the outcome was inactive.
The same measure, in the same setting: the same measure for `Cc1cc(O)c(C)c(C)c1O`: “inactive”; for `CC(C)=CC(=O)O`: “inactive”; for `CCNC(=S)NCC`: “inactive”.
For `CC(=O)OCC=C(C)CCC=C(C)CCC=C(C)C`, the AC50 is 175 µM (active).
Take `CCCCCCCCOC(=O)c1ccc(O)cc1`: the outcome was inactive.
In the case of `CC(=O)OC(C)(C)C1CC=C(C)CC1` (stereo not given), the result was inactive.
In the case of `C=C/C(C)=C/C/C=C(\C)CCC=C(C)C`, the result was inactive.
The same measure, in the same setting: then `N=C1N=C(N)c2ccccc21`, with “inactive”; and `CC(=O)Oc1c(C)c(C)c2c(c1C)CC[C@@](C)(CCC[C@H](C)CCC[C@H](C)CCCC(C)C)O2`, with “inactive”; and `CCCCCCCCCCCCCC(=O)OCC`, with “inactive”.
With `O=C(O)c1cc2ccccc2cc1O`, the outcome was inactive.
For the compound `Cc1cc(O)c2c(c1)C(=O)c1cc(O)cc(O)c1C2=O`, the AC50 was 14.9 µM (active).
As to `CC(=O)CCC=C(C)CCC=C(C)C`, the result was inactive.
As to `CN(C)C`, the outcome was inactive.
Take `CCCCN(CCCC)CCCCCCN(CCCC)CCCC`: the outcome was inactive.
On to `CC(=O)C1C(=O)C=C(C)OC1=O` (stereo not given), for which the outcome was inactive.
As to `O=C(O)c1ccc(C(=O)O)c(C(=O)O)c1`, the result was inactive.
For the compound `S=c1[nH][nH]c(=S)s1`, the outcome was inactive.
On to `C=C(C)C(=O)OCCOCCOC(=O)C(=C)C`, for which the result was inactive.
As to `CCOC(=O)CC1(C)OCC(C)O1` (stereo not given), the outcome was inactive.
On to `O=c1cc[nH]cc1`, for which the outcome was inactive.
With `C=CC(C)CCCC(C)(C)O` (stereo not given), the result was inactive.
For `CCOC(=O)C=Cc1ccccc1`, the outcome was inactive.
In the case of `O=C1CCCCCCCCCCCC(=O)OCCO1`, the result was inactive.
In the case of `CC(=O)Nc1cc(S(=O)(=O)O)cc2cc(S(=O)(=O)O)c(N=Nc3ccccc3)c(O)c12`, the result was inactive.
As for `CC(=O)C1=C(C)[C@@H]2C[C@@]3(C1)[C@H](C)CC[C@H]3C2(C)C`, the AC50 is 161 µM (active).
On to `NCCN1CCNCC1`, for which the outcome was inactive.
The same measure, in the same setting: the same measure for `CC(C)COC(=O)c1ccccc1O`: “inactive”; for `O=C(O)c1ccccc1O`: “inactive”.
Same read-out and setting: the same measure for `Cc1ccccc1S`: “inactive”.
The same measure, in the same setting: the same measure for `O=S(=O)(O)c1cc(S(=O)(=O)O)c2c(N=Nc3ccccc3)c(O)ccc2c1`: “inactive”; for `CC(=O)CCC(=O)O`: “inactive”; for `Nc1ccc(O)c(N)c1`: “inactive”.

By AC50 is commonly meant the concentration at which the activity in the assay is half-maximal.
